# Source: PubChem BioAssay (Johns Hopkins Ion Channel Center)
# KCNK3 block – human KCNK3 channel inhibition, primary screen; B-score at 10 µM; 340,000 tested, 0.84% active; CHO-KCNK3 thallium flux, FluxOR fluorescence; stronger effect = lower value;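 active means B-score under library mean minus 4 SD, starting fluorescence ratio at most library mean plus 5 SD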;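 further: more negative B-score means stronger inhibition of thallium flux through KCNK3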
# Target sequence (O14649 whole entry, looked up): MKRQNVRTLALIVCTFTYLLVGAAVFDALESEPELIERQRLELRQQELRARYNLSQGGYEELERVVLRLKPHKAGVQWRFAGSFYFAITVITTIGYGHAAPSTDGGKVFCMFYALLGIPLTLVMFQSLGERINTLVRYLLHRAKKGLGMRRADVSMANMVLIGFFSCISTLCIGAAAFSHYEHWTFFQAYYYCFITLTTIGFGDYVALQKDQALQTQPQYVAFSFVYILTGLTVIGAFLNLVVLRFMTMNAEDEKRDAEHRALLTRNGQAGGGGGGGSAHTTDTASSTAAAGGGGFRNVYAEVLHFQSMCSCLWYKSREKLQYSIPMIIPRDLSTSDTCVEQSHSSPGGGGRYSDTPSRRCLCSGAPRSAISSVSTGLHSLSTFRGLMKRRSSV
# TMEM16A inh – blocks the mouse calcium-activated chloride channel TMEM16A | HEK293 TMEM16A/YFP iodide influx fluorescence, ionomycin | normalized B-score (activity score, 25-100; higher = stronger inhibition) at 10 µM | 310,000 tested, 1.2% active;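 active means ratio plate-corrected score three or more library SD toward inhibition, starting fluorescence score within five deviations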;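 further: score derived from kinetic fluorescence span divided by baseline fluorescence per well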
# TMEM16A act – activates or potentiates the mouse TMEM16A chloride channel; Q8BHY3; HEK293 TMEM16A/YFP-H148Q/I152L, iodide quench fluorescence; stronger effect = lower value; B-score at 10 µM; 340,000 tested, 0.3% active;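 active means fluorescence-ratio B-score plate-corrected deviation score at least 3 library SD below zero, with starting fluorescence score within 5 deviations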;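 further: channel opened by trigger with iodide after compound preincubation; score built on the fluorescence ratio of max minus min over baseline; more negative score means more quench and so TMEM16A activation or potentiation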
# Kir21 block – blocks the mouse Kir2.1 inward-rectifier potassium channel. P35561. AID 1672. HEK293-Kir2.1, FluxOR thallium flux fluorescence; stronger effect = lower value. B-score at 10 µM. 310,000 tested, 0.85% active;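 active means fluorescence ratio B-score at or below minus 3 SD of library scores, with starting-brightness B-score within 2 SD, cut at about -4.2 in these data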;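 further: channel flux triggered by added potassium and thallium sulfate stimulus; B-score of peak minus minimum fluorescence over baseline after thallium stimulus; more negative B-score means stronger Kir2.1 block with less thallium influx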
# KCNK9 block – blocks the human KCNK9 two-pore domain potassium channel; Q9NPC2; HEK293 KCNK9, FluxOR thallium flux fluorescence; stronger effect = lower value; B-score at 10 µM; 310,000 tested, 1.2% active; AID 488922;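 active means ratio B-score over 3 SD below the library mean, with starting fluorescence within 5 SD of its mean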;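 further: negative B-score means less thallium flux so channel inhibition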
# TMEM16A reconf – TMEM16A (mouse) chloride channel inhibition, re-confirmation; shares compounds with TMEM16A inh; HEK293 TMEM16A/YFP-H148Q, iodide quench fluorescence; ionomycin added to raise cell calcium; inhibition, % at 10 µM; 2,300 tested, 39% active; AID 652189;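 active means mean duplicate percent inhibition, scaled so buffer wells are 0 and the reference blocker 100, over three buffer SD above buffer mean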
# HEK293 Ca mobil – alters calcium mobilization in TMEM16A HEK293 cells, counter-screen | shares compounds with TMEM16A inh | TMEM16A/YFP HEK293, Fluo4 calcium mobilization | calcium response (% of ionomycin), % at 10 µM | 2,300 tested, 2% active | AID 652231;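 active means duplicate-averaged calcium signal over 20% of the ionomycin maximum, relative to buffer baseline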;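 further: each well's signal is peak minus trough fluorescence divided by its pre-addition baseline; 0% = buffer wells and 100% = ionomycin wells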
# Parental YFP cnt – parental YFP-HEK293 iodide quench counter-screen activity; AID 652233; 2,300 tested, under 10 active; ionomycin; YFP ratio F(max-min)/F0 at 10 µM; shares compounds with TMEM16A inh;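 active means yellow fluorescent protein signal ratio exceeding the buffer control mean by over 5 SD of those controls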;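 further: ratio is mean of duplicate wells from kinetic YFP trace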
# ClC-1 rat inh – selectivity of TMEM16A inhibitors: inhibition of rat ClC-1 chloride channel; AID 652236; shares compounds with TMEM16A inh; 2,300 tested, under 10 active; ratio percent, % at 10 µM; CHO ClC-1-YFP, iodide influx fluorescence quench; iodide control reads 0, buffer control 100;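 active means duplicate-mean ratio percent above the mean of iodide-only control wells, which defines zero, plus 5 of their SD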;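 further: higher percent means stronger block of ClC-1 iodide influx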
# The depositor's hits bear a star; i = inactive; x = no result given. Shown are actives, neighbours in structure and some others; about 3.5% of the full set was active somewhere.
SMILES,KCNK3 block,TMEM16A inh,TMEM16A act,Kir21 block,KCNK9 block,TMEM16A reconf,HEK293 Ca mobil,Parental YFP cnt,ClC-1 rat inh
Cc1ccc2nc(SCc3nc4c(cnn4-c4ccccc4)c(=O)[nH]3)[nH]c2c1,i,25*,i,0.72,i,i,i,-0.92,-4
O=C(c1ccc(N2CCN(C(=O)c3cccc(F)c3)CC2)cc1)c1cccc(F)c1,i,i,i,1.9,i,x,x,x,x
COc1ccc(NS(=O)(=O)c2ccc3oc(SC4CCOC4=O)nc3c2)cc1 (stereo not drawn),i,25*,i,-2.6,i,37%*,i,-1.1,-10
O=C(c1ccc(-c2ccccc2)cc1)c1ccccc1C(=O)N1CCOCC1,i,100*,i,0.23,i,i,i,-1.2,-10
O=C(COc1ccc(Br)cc1)Nc1ccc(Cc2ccncc2)cc1,i,100*,i,0.69,i,i,i,-1.2,-8
O=C(CN1C(=O)/C(=C/c2cccc(Br)c2)SC1=S)N1CCCC1,i,i,i,-0.3,i,x,x,x,x
N#C/C(=N\Nc1cccc(Cl)c1)C(=O)c1ccccc1,i,100*,i,-1.2,i,26%*,i,-1,-8
CC/C(=N\OC(=O)c1ccc(OC(C)C)cc1)c1ccc(C)cc1,i,100*,i,-1,i,i,i,-1.3,-23
CCOc1cc(C)c(Cl)cc1S(=O)(=O)NCC1CCCO1 (stereo not drawn),i,i,i,x,x,x,x,x,x
COC(=O)c1cc(S(=O)(=O)N(Cc2ccccc2)C(C)(C)C)c[nH]1,i,i,i,-1.9,i,x,x,x,x
COc1cc([N+](=O)[O-])ccc1-c1ccc(/C=N\n2cnnc2)o1,i,i,i,1.2,i,x,x,x,x
C=CC[C@@H](CC(=O)OC(C)(C)C)C(=O)OC[C@H]1CCCN1C(=O)[C@@H](CC=C)CC(=O)N(CCO)Cc1ccccc1,i,x,i,x,x,x,x,x,x
COc1ccccc1CN(C)C(=O)COC(=O)c1cc(C)oc1C,i,x,i,x,x,x,x,x,x
CCCCNC(=O)C1C2C=CC(C2)C1C(=O)O (stereo not drawn),i,i,i,-0.01,i,x,x,x,x
Cc1ccc(NC(=O)CSC2=C(C#N)C(c3ccco3)CC(=O)N2)cc1 (stereo not drawn),i,25*,i,-0.06,i,i,i,-1,-12
CC(=O)c1ccc(C(=O)N2CCC(CO)(Cc3cccc(C(F)(F)F)c3)CC2)cc1,i,100*,i,-0.99,i,i,i,-1.2,-6
O=C1Nc2ccc(F)cc2C12SCCS2,i,i,i,1.6,i,x,x,x,x
CCOC(=O)Cn1nc(-c2ccc(Cl)cc2)cc1N,i,100*,i,0.18,i,i,i,-1.4,-9
CC(C)c1ccc(C(C)NC(=S)NC2CCCCC2)cc1 (stereo not drawn),i,25*,i,-1.7,i,26%*,i,-1,-2
CCS(=O)(=O)c1ncc(Cl)c(C(=O)Nc2ccc(S(=O)(=O)N(C)c3ccccc3)cc2)n1,i,i,i,-3.7,i,x,x,x,x
Cc1nc2ccccc2n1CC(=O)OCC(=O)NCCc1ccccc1,i,i,i,1.4,i,x,x,x,x
CCCCCCC(=O)N1CCN(c2cc3c(cc2F)c(=O)c(C(=O)O)cn3CC)CC1,i,i,i,0,i,x,x,x,x
CCOc1ccc(CCNC(=O)c2ccc(N3CCCC3=O)cc2)cc1OCC,i,25*,i,-0.01,i,i,i,-1.2,-10
O=C(COc1ccc(F)c(Cl)c1)Nc1ccc(N2CCOCC2)cc1,i,x,i,x,x,x,x,x,x
O=C(NCCc1c[nH]c2ccccc12)C(=O)Nc1ccccc1,i,i,i,0.66,i,x,x,x,x
SMILES,KCNK3 block,TMEM16A inh,TMEM16A act,Kir21 block,KCNK9 block,TMEM16A reconf,HEK293 Ca mobil,Parental YFP cnt,ClC-1 rat inh
CC(C)(C)OC(=O)N1CCC[C@H]1c1nnc(SCc2ccccc2)o1,i,i,i,-1.8,i,x,x,x,x
Cc1cc(NC(=O)CSc2nc(CCC3CCCC3)nc3ccccc23)no1,i,i,i,-0.03,i,x,x,x,x
O=C(Nc1ccc(Cl)cc1)c1cccs1,i,25*,i,0.61,-7.2*,i,i,-1.1,-15
COc1ccc(S(=O)(=O)N2CCN=C2SCc2cccc(C)c2)cc1,i,25*,i,-0.97,i,i,i,-1.2,-8
N#C/C(=N\Nc1ccc(Cl)cc1)C(=O)c1ccsc1,i,i,i,-1.4,i,x,x,x,x
COc1ccc(C2CC(c3ccccc3)=NN2C(=O)COC(=O)c2cccc(N)c2)cc1 (stereo not drawn),i,x,i,x,x,x,x,x,x
CCC(C)C(=O)Nc1ccc(S(=O)(=O)N2CCCC2)cc1 (stereo not drawn),i,i,i,-0.14,i,x,x,x,x
CCOC(=O)C1CCN(C(=O)c2sc3nc(-c4ccc(F)cc4)cn3c2C)CC1,i,i,i,-0.08,i,x,x,x,x
Cc1cc(OCC(=O)Nc2ccncc2)ccc1Cl,i,25*,i,-0.4,i,27%*,i,-0.94,-15
Cc1ccccc1C(=O)N1CCN(c2ncccn2)CC1,i,i,i,-0.18,i,x,x,x,x
COC(=O)c1sc(S(=O)(=O)Nc2c(C)nn(C)c2C)c(C(=O)OC)c1C,i,x,i,x,x,x,x,x,x
CN1/C(=C\C(=O)c2cncc(Br)c2)C(C)(C)c2ccccc21,i,i,i,1,i,22%*,i,-0.72,-8
CCn1c(CNc2ccc(Cl)cc2)nnc1SCC(=O)OC1CCCCC1,i,100*,i,-6.6*,i,18%*,i,-1.2,-8
CSc1ccccc1C(=O)NCC1CCCO1 (stereo not drawn),i,100*,i,0.74,i,i,i,-0.99,-12
O=C(Cc1ccc(Cl)cc1)Nc1ccncc1,i,25*,i,-0.53,i,i,i,-0.84,-14
COc1ccc(CCNC(=O)c2c(N)no[n+]2[O-])cc1OC,i,i,i,-0.45,i,x,x,x,x
